Test results taken from PubChem BioAssay.
A number with no mark means an inactive call. Calls of active or inactive are those of the source. Unless noted, how the calls were made is not given here.

Assay: Pseudomonas biofilm growth suppression – PAO1 strain, BacTiter-Glo luminescence, LB-PBS, primary screen (AID 1144)
Conditions: P. aeruginosa PAO1 biofilm, 12 h, higher = more signal

In order of rising z-score:
1. CN1C(=O)C2C=CC(C(O)c3ccc(I)cc3)N(Nc3ccccc3)C2C1=O (centres undefined)  -0.507
2. CCOC(=O)C1=C[C@@H](c2ccccc2)N(S(=O)(=O)c2ccc(C)cc2)[C@H]1c1ccccc1  -0.42
3. Cc1ccc(S[C@]2(C(=O)NCc3ccccc3)CC(=O)N(Cc3cc(C(F)(F)F)cc(C(F)(F)F)c3)[C@@H]2c2ccc(CO)cc2I)cc1  -0.314
4. CC(C)c1ccc(NN2C(C(O)Cc3ccccc3)C=CC3C(=O)N(c4ccccc4)C(=O)C32)cc1 (centres undefined)  -0.221
5. COC(=O)[C@@]1(Cc2ccc(F)cc2)[C@H]2c3cc(C(=O)N4CCCC4)n(CC4CC4)c3C[C@H]2CN1C(=O)c1ccccc1  0.197
6. COCCCNC(=O)[C@@]1(c2ccc([N+](=O)[O-])cc2)CC(=O)N(C(C)C)[C@@H]1c1ccc(CO)cc1  0.797
7. CC1CC/C=C\[C@H]2OC34C=CCN(C(C)(C)C)C(=O)[C@H]3N(C(CO)C(C)C)C(=O)[C@@H]4C2C(=O)O1 (some centres undefined)  1.4

Assay: basal CRE-LacZ reporter activity in PC12 – cell-based, unstimulated, primary screen (AID 1145)
Conditions: no forskolin, luminescence, 4.5 h, higher = more signal, called active from +8 up or from −8 down

In order of falling z-score:
1. CC(C)C(=C=CC[C@H](O)c1cccc(OCCO)c1)CCO  6.6
2. [N-]=[N+]=NCc1ccccc1[C@@H]1OC(c2ccc(OCCCO)cc2)=N[C@]1(Cc1ccccc1)C(=O)NCCN1CCOCC1  2.76
3. COc1ccc([Si](C)(C)[C@H]2[C@H](CCO)O[C@@]3(C(=O)N(Cc4ccccc4)c4ccc(N5CCOC5=O)cc43)[C@@H]2C)cc1  2.11
4. C[C@@]12COC[C@]13C=C(Br)[C@H](C2)[C@@]1(CO1)C3=O  0.769
5. O=C(CS)NCCCCCNC(=O)[C@@H]1C[C@@H]2C(=O)N[C@@H](Cc3ccccc3)C(=O)N2[C@@H]1c1cccc(OCCO)c1  0.7
6. O=C1C2C=CC(C(O)c3ccc4c(c3)OCO4)N(Nc3ccccc3)C2C(=O)N1c1ccccc1 (centres undefined)  0.44
7. COc1ccc([Si](C)(C)[C@H]2[C@H](CCO)O[C@@]3(C(=O)N(Cc4ccccc4)c4ccc(N5C(=O)c6ccccc6Oc6ccccc65)cc43)[C@@H]2C)cc1  0.324
8. COCCOC(=O)N1C(=O)[C@@]2(c3ccccc31)[C@H](c1ccccc1OCCO)N1[C@H](c3ccccc3)[C@H](c3ccccc3)OC(=O)[C@H]1[C@@H]2C(N)=O  0.272
9. C=C(/C(=C/C[C@@H](OC(C)=O)c1ccc(CO)o1)c1cc(C(=O)OC)ccc1OC)C(C)C  0.247
10. Nc1cc(Br)ccc1C(=O)O  0.209
11. NCCCCCNC(=O)[C@@H]1C[C@@H]2C(=O)N3CCC[C@H]3C(=O)N2[C@@H]1c1ccc(O)cc1  0.143
12. COc1cc(NN2C(C(O)c3ccccc3)C=CC3C(=O)N(C)C(=O)C32)cc(OC)c1OC (centres undefined)  0.0603
13. CC(=O)NCCCC[C@@H]1NC(=O)[C@@H]2C[C@H](C(=O)NCCCCCCN)[C@H](c3cccc(OCCO)c3)N2C1=O  -0.13
14. COc1cc(NN2C(C(O)c3ccc(I)cc3)C=CC3C(=O)N(c4ccccc4)C(=O)C32)cc(OC)c1OC (centres undefined)  -0.136
15. NC(=O)[C@H]1[C@@H]2C(=O)O[C@@H](c3ccccc3)[C@@H](c3ccccc3)N2[C@@H](c2ccc(O)cc2)[C@]12C(=O)Nc1ccccc12  -0.141
16. CC=CC(O)C1C=CC2C(=O)NC(=O)C2N1Nc1ccccn1 (centres undefined)  -0.329
17. COC(=O)[C@@]1(Cc2ccccc2)[C@H]2c3cc(C(=O)N(C)C)n(CCn4cc([N+](=O)[O-])nc4C)c3C[C@H]2CN1C(=O)c1ccccc1  -0.379
18. CC(C)N1CC=CC23O[C@@H]4/C=C\CCCOC(=O)C4[C@H]2C(=O)N(CCCCCCO)[C@@H]3C1=O (some centres undefined)  -0.48
19. O=C(CS)NCCCCCCNC(=O)[C@@H]1C[C@@H]2C(=O)NCC(=O)N2[C@@H]1c1ccc(O)cc1  -0.537
20. COCCCNC(=O)[C@@H]1c2ccccc2C(=O)N(C2Cc3ccccc3C2)[C@H]1c1ccc(CO)cc1  -0.619
21. CN(C)CCCCNC(=O)[C@H]1C[C@H]2C(=O)N[C@@H](CCCC[N+](C)(C)C)C(=O)N2[C@H]1c1ccc(O)cc1  -1.2

With `C=CCN1C(=O)[C@]2(O[C@H](CCO)[C@@H]([Si](C)(C)c3ccc(OC)cc3)[C@@H]2C)c2cc(NC(=O)c3ccc(OC)cc3)ccc21` the z-score was 15.2 (active).
